The record followed here is PubChem BioAssay (NCATS).

Test [1] concerns the target Nuclear receptor ROR-gamma (Homo sapiens) (UniProt P51449). Nature of the test: qHTS assay for small molecule antagonists of the retinoid-related orphan receptor gamma (ROR-gamma) signaling pathway (AID 651802).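 Note: CHO cells with doxycycline-induced ROR-gamma expression; luciferase reporter luminescence driven by ROR response element; % is set by controls: 0 for no effect and ±100 for the full control effect; nearly all actives have a fitted effect of over 60% in size.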 In short, it runs like this: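 Luminescence (One-Glo, 30 min RT) measured 16 h after compound addition and doxycycline induction at 37C. Reporter: RORE-luciferase under TET-inducible ROR-gamma in CHO cells.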
For orientation: In qHTS, concentration-response curves come from the screen itself.

In test [2] the target is Arylsulfatase A (Homo sapiens) (UniProt P15289). Nature of the test: qHTS screen for enhancers of Arylsulfatase A (ASA1): LOPAC Validation Assay (AID 720538). Note: potency is the fitted concentration of half-maximal effect. In short, it runs like this:
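MLD patient fibroblasts (SV40, ASA-I179S), 1536-well; adhere 6 hrs; cpd 48h, 37 degree C, 5% CO2; pNCS 0.5mM final in lysis buffer, 14h RT; stop 1N NaOH final; fluor. Ex525/Em598.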

A short description of test [3]: qHTS for compounds that reverse cellular toxicity of Amyloid beta (A-beta) peptide in yeast: LOPAC Validation Assay (AID 720559).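 Note: plate controls were DMSO for no effect and equimolar ferric chloride plus clioquinol rescue for full effect.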 In short, it runs like this:
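Medium dispensed, compounds pinned, A-beta yeast suspension added; plates held at 30 C for 48 hr; absorbance measured at 600 nm to gauge growth; values scaled between DMSO and FeCl3/clioquinol (equimolar) controls.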

A short description of test [4]: qHTS for Activators of Parkin Expression: LOPAC Validation Assay (NLuc Reporter) (AID 720572). In short, it runs like this:
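Cells harboring the Parkin-promoter coincidence reporter were treated for 24 h at seven concentrations. NLuc output was measured sequentially after the FLuc channel and scaled between DMSO and positive control values.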

A short description of test [5]: qHTS for Activators of Parkin Expression: LOPAC Validation Assay (FLuc Reporter) (AID 720573). The procedure, abridged:
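Cells seeded, 24 h; compounds pinned, 7-pt dose response; 24 h at 37 C/5% CO2; volume reduced; FLuc reagent 10 min RT; luminescence read. Normalization: DMSO = 0, positive control = 100%.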

A short description of test [6]: qHTS assay for small molecule agonists of the antioxidant response element (ARE) signaling pathway measured by Nrf2-dependant transcriptional activity (AID 720636; active = well fitted curve in the direction sought with a large enough effect in the repeat runs; an effect the other way counts as inactive or inconclusive;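 note: HepG2 cells with an ARE-driven luciferase reporter; % of control where 0% means no effect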). The procedure, abridged:
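Nrf2-dependent transcription is measured in ARE-luc HepG2 cells: compound is applied for 16 hr at 37 C after a 6 hr attachment period, and luciferase activity is quantified by luminescence using ONE-Glo.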

Test [7] can be described thus: qHTS assay for small molecule antagonists of the retinoid-related orphan receptor gamma (ROR-gamma) signaling pathway - cell viability counter screen (AID 720652; active = well fitted curve in the direction sought with a large enough effect in the repeat runs; an effect the other way counts as inactive or inconclusive;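 note: CHO reporter cells with doxycycline-induced ROR-gamma expression; compound exposure lasted 16 hr before ATP read; % is set by controls: 0 for no effect and ±100 for the full control effect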). In short, it runs like this:
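Cytotoxicity counter screen: intracellular ATP (CellTiter-Glo luminescence) measured in the doxycycline-induced CHO RORE-luciferase reporter line after 16 hr compound exposure at 37 C, 5% CO2.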

Test [8] is described as follows: qHTS assay for small molecule agonists of the antioxidant response element (ARE) signaling pathway measured by Nrf2-dependant transcriptional activity - cell viability counter screen (AID 720653; active = well fitted curve in the direction sought with a large enough effect in the repeat runs; an effect the other way counts as inactive or inconclusive; note: % is set by controls: 0 for no effect and ±100 for the full control effect). The settings on record: ARE-bla HepG2 viability, CellTiter-Glo ATP luminescence, 16 h; max response: stronger effect = lower value. The procedure, abridged: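 ARE-bla HepG2 cells (2,000/well) rested 5 hrs at 37C/5% CO2, then exposed to compounds in DMSO for 16 hrs. Viability was read in the same wells as intracellular ATP by luminescence, 30 min at room temperature after reagent addition.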

In test [9] the target is T1, Hexokinase-4 (Homo sapiens) + Glucokinase regulatory protein (Homo sapiens) (UniProt P35557+Q14397). Description: qHTS assay for inhibitors of recombinant human GCK-GKRP interaction: Diaphorase-coupled assay (AID 743205). The procedure, abridged:
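25 mM Hepes pH 7.6, 5 mM glucose, 0.4 mM ATP, 4 U/ml G6PDH; 10 nM each GST-GCK/FLAG-GKRP. Kinetic fluorescence read, 1/min × 30 min. Normalized: DMSO ± enzyme = max/min.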

Test [10] deals with T1, Hexokinase-4 (Homo sapiens) + Glucokinase regulatory protein (Homo sapiens). Description: qHTS assay for inhibitors of recombinant human GCK-GKRP interaction: ADP-Glo assay (AID 743206).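 Note: plate controls were DMSO plus enzyme for no effect and no enzyme for full effect.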 The procedure, abridged:
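Pin-transferred compounds meet a 15 nM GST-GCK/15 nM FLAG-GKRP/2 uM S6P mix (dispense concentrations). ATP is then added to 0.4 mM final with 5 mM glucose, and the reaction runs 60 min at room temperature. ADP is quantified luminescently.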

The target is the same in test [11]. Description: qHTS assay for inhibitors of recombinant human GCK-GKRP interaction: HTRF assay (AID 743207).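 Note: 0% = DMSO with GCK present and -100% = DMSO wells lacking GCK.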 The procedure, abridged:
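5 nM GST-GCK + 5 nM FLAG-GKRP + 2 uM S6P, pH 7.1 buffer (25 mM Hepes, 2 mM MgCl2, 25 mM KCl, 1 mM DTT, Tween/BSA); pin-transferred cpd; anti-FLAG XL665/anti-GST K; 60 min RT; HTRF.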

The nature of test [12]: qHTS Assay for Identifying Gametocytocidal Compounds (AID 743244).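 For max response: % is set by controls: 0 for no effect and ±100 for the full control effect; actives lower the fluorescent signal which means gametocytes are killed.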 Note: potency is the fitted concentration of half-maximal effect. Particulars: P. falciparum 3D7 stage III-V gametocytes, alamarBlue, 72 h; max response: stronger effect = lower value. In short, it runs like this:
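In this qHTS viability screen, late-stage 3D7 gametocytes are incubated with compound for 72 h, then with alamarBlue for 24 h; reduced resorufin fluorescence marks killing.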

The nature of test [13]: qHTS assay for cell viability of HEK293 cells (AID 743288). Note: % is set by controls: 0 for no effect and ±100 for the full control effect; nearly all actives have a fitted effect of over 50% in size. Particulars: ATP luminescence (CellTiter-Glo), 18 h; max response: stronger effect = lower value. In short, it runs like this: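 Viable-cell counts were inferred from luciferase-based ATP content in HEK293 cells seeded at 2,000/well, pre-incubated ≥5 h, then dosed with DMSO-solubilised compounds for 18 h at 37 C.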
Test [14] is described as follows: qHTS assay for cell viability of the p53RE-bla HCT-116 cell line (AID 743292). Note: % is set by controls: 0 for no effect and ±100 for the full control effect; nearly all actives have a fitted effect of over 55% in size. The procedure, abridged:
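ATP-based luminescence, 16 h compound exposure at 37 C, p53RE-bla HCT-116 cells at 4,000/well.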

Test [15] can be described thus: qHTS profiling of the MIPE4 collection as inhibitors of Plasmodium falciparum (3D7) proliferation (AID 743344; call rule not given here;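 note: scaled between DMSO vehicle wells and 0.29 µM artemisinin as full inhibition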). Particulars: P. falciparum 3D7 in erythrocytes, SYBR Green DNA fluorescence, 72 h; at 28.5 µM (top of the series) unless noted. In short, it runs like this: (§1)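 Parasite DNA was quantified by SYBR Green I fluorescence (ex 485, em 535 nm) after overnight lysis in saponin/Triton buffer at room temperature. Cultures at 0.3% parasitemia and 2.5% hematocrit were first exposed to compound for 72 h at 37 C; signals were normalised to artemisinin (0.29 uM) and vehicle wells.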

In test [16] the target is Tyrosine-protein kinase Yes (Homo sapiens) (UniProt P07947). Nature of the test: qHTS for small molecule inhibitors of Yes1 kinase: Primary Screen (AID 686947). Note: nearly all actives have a fitted effect of over 60% in size. Note: potency is the fitted concentration of half-maximal effect. The procedure, abridged: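 ADP-Glo luminescence reports ADP formed by 4 nM Yes1 phosphorylating poly(E4Y) (0.3 mg/mL) with 0.1 mM ATP for 60 min at room temperature, following 20 min compound preincubation; normalised between DMSO wells with and without enzyme.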

Test [17] is described as follows: qHTS for small molecule inhibitors of Yes1 kinase: Counter Assay (AID 686950).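 Note: no kinase present so only ADP-Glo detection of a fixed ADP amount is tested; luminescence from ADP-Glo reporting ADP in a fixed ATP and ADP mixture; 0% = DMSO wells with ATP plus ADP and -100% = ATP-only wells without ADP.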 In short, it runs like this:
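Measuring interference with ADP-Glo, the assay ran 60 min at room temperature on an ATP/ADP mix lacking enzyme. Values were normalized to ATP-plus-ADP (maximum) and ATP-only (minimum) DMSO controls.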

A short description of test [18]: qHTS profiling for inhibitors of Plasmodium falciparum (3D7) proliferation (AID 743322).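 Note: infected erythrocytes exposed to compound for 72 h before lysis; 100% = DMSO vehicle wells and 0% = 0.29 µM artemisinin.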 The settings on record: P. falciparum 3D7 proliferation, at 28.7 µM (top of the series). The procedure, abridged:
as §1

Test [19] in a line: qHTS profiling for inhibitors of Plasmodium falciparum (DD2) proliferation (AID 743323; call rule not given here). The settings on record: at 28.7 µM (top of the series), lower = more inhibition. The procedure, abridged: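 P. falciparum Dd2-infected erythrocytes (0.3% parasitemia, 2.5% hematocrit) exposed 72 h at 37 C, 5% CO2. Lysis with SYBR Green, overnight at room temperature, fluorescence 485/535 nm; normalized to 0.29 uM artemisinin and DMSO.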

The structures appear in SMILES notation. Several values for one entry are separate records, joined by “and”; a condition that tells them apart may be missing. Equal entries are not always repeated. Results filed as inconclusive are left out. Activity calls are given as the source filed them. Unless noted, calls come from the whole dose curve; as a rule, active = well fitted curve in the direction sought with a large enough effect; inconclusive = small, poorly fitted or top-dose-only effect, or another doubt; inactive = no such curve, though single readings can be large; an effect the other way counts as inactive or inconclusive.

T1 sequence (P35557 whole entry, looked up): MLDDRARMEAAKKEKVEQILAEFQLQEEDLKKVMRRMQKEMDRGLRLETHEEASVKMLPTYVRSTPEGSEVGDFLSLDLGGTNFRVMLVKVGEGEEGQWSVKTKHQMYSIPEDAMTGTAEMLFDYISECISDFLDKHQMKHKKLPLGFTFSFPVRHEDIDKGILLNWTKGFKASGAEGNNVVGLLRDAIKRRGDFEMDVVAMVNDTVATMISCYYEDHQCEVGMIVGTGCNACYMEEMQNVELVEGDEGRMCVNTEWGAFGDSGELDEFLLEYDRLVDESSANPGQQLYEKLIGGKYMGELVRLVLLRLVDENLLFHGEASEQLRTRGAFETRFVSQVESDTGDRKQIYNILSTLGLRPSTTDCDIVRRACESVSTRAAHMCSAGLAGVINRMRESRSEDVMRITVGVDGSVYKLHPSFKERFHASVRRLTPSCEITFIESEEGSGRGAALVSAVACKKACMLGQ
T1 sequence (Q14397 whole entry, looked up): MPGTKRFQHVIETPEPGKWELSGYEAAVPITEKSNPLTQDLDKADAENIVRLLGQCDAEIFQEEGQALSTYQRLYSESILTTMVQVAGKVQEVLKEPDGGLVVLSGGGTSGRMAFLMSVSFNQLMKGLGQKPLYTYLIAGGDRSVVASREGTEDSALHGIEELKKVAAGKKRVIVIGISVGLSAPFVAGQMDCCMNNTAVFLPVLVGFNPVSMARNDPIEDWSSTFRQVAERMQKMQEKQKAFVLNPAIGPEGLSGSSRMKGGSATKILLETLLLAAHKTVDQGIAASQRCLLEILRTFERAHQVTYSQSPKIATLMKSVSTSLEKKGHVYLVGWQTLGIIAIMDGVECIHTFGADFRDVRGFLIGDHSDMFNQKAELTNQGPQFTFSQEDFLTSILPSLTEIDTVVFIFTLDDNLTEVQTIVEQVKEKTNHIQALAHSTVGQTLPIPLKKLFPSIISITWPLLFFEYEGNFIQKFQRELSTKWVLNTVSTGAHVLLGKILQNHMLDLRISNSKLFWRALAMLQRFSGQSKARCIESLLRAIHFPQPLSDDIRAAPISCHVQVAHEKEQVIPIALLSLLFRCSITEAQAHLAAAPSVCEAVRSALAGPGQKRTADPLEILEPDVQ
Arylsulfatase A (Homo sapiens), sequence (P15289 whole entry, looked up): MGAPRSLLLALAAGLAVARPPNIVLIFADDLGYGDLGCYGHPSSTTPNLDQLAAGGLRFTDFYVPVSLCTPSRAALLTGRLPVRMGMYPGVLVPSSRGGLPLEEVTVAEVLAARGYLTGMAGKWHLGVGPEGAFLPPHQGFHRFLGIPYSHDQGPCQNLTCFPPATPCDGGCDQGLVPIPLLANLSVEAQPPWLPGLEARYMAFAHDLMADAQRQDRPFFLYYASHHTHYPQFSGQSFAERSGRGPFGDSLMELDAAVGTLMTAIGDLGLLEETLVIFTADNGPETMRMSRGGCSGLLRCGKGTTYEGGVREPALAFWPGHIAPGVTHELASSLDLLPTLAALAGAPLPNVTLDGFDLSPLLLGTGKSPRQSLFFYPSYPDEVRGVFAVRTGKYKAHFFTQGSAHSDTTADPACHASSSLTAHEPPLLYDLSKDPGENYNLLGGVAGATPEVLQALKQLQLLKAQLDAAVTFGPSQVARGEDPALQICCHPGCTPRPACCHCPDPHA
Tyrosine-protein kinase Yes (Homo sapiens), sequence (P07947 whole entry, looked up): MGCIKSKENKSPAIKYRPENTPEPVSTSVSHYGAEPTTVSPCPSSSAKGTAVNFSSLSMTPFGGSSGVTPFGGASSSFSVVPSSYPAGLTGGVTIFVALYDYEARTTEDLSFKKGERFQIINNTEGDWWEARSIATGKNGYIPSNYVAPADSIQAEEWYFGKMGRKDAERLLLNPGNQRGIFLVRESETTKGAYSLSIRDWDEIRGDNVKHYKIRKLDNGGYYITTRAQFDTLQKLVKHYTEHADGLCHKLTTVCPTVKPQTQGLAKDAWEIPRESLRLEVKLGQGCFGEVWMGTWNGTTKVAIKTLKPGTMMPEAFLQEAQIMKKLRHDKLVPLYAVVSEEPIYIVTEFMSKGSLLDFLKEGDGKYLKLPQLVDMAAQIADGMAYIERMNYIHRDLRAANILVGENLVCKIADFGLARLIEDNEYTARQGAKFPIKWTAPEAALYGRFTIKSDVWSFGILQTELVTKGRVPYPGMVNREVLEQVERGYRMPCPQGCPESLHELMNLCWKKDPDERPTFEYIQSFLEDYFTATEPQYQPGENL
Nuclear receptor ROR-gamma (Homo sapiens), sequence (P51449 whole entry, looked up): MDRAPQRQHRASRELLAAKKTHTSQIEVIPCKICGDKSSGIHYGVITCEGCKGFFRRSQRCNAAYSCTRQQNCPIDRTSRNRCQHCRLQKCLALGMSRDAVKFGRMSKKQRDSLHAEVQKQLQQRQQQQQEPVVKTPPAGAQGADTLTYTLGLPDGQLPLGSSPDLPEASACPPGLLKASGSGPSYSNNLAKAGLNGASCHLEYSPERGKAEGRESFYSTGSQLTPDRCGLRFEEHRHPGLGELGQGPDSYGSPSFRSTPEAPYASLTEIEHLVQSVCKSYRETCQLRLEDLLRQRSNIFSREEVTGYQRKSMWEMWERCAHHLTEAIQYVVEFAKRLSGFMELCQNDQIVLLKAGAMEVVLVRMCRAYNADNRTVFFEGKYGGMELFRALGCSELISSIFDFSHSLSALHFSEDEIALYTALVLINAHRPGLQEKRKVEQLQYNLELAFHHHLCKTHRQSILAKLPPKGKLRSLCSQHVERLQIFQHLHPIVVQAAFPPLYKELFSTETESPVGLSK

For `COc1ccc2[nH]cc(CCNC(C)=O)c2c1`, the Potency result in test [1], in test [2], in test [5], in [7], in test [9] and in test [10] was “inactive” throughout. The Potency entry in [11] and in test [14] was “inactive” each time. For the same compound, the compound was classed as inactive in [3], in test [4] and in [6]. Besides, the max response in test [8] was -10.7% (inactive) and -6.82% (inactive) and 8.47% (inactive); in [12] it was 6.15% (inactive) and 3.87% (inactive); in test [13] it was -9.99% (inactive) and -9.18% (inactive) and -3.1% (inactive). Also, the parasite growth, % of DMSO control in [15] was 89.5% and 101%.

Take `CC#C[C@]1(O)CC[C@H]2[C@@H]3CCC4=CC(=O)CCC4=C3[C@@H](c3ccc(N(C)C)cc3)C[C@@]21C`: the Potency result in [2], in test [5], in [9], in test [10], in test [11] and in test [14] was “inactive” in each case. For the same compound, the compound was classed as inactive in test [3], in test [4] and in [6]. Besides, in [8], the max response was -29.2% (inactive).

Regarding `N[C@@H](Cc1c[nH]c2ccc(O)cc12)C(=O)O`, the Potency entry in test [2], in test [5], in test [9], in test [10], in [11] and in test [14] was “inactive” each time. For the same compound, the compound was classed as inactive in [3], in test [4] and in test [6]. Further, the max response in test [8] is -3.27% (inactive); in test [12] it was -0.101% (inactive) and -5.53% (inactive); in test [13], 3.87% (inactive).

For the compound `O=C1c2c(O)ccc(O)c2C(=O)c2c(NCCNCCO)ccc(NCCNCCO)c21`, the Potency is 34.5 µM (active) in [16]; 23.9 µM (active) in test [2]; 7.94 µM (active) and 1.41 µM (active) in [12]. Further, the call in test [17], in test [3] and in test [4] was inactive. For the same compound, the Potency result in test [5], in test [9], in [10] and in [11] was “inactive” each time. The same compound returned a parasite growth, % of DMSO control in test [15] of 0.962%.

As to `CC(C)(Oc1ccc(C2CC2(Cl)Cl)cc1)C(=O)O` (centres undefined), the Potency result in test [2], in test [5], in test [9], in test [10], in test [11] and in [14] was “inactive” each time. Further, the result in test [3], in test [4] and in test [6] was inactive. In addition, the max response in test [8] is 10.6% (inactive); in test [12], 2.49% (inactive) and 6.24% (inactive); in test [13], -8.57% (inactive). In test [15], this compound yielded a parasite growth, % of DMSO control of 107% [at 57.5 µM].

As for `Cn1ccc2cc3c(cc21)CCN3C(=O)Nc1cccnc1`, the Potency result in test [16], in [9], in test [10] and in test [11] was “inactive” each time. Also, the compound was classed as inactive in [17], in [3] and in test [4]. Further, in [12], the max response was 16% (inactive) and 23.5% (inactive). This compound came in with a remaining parasite growth % (stronger effect = lower value) in [18] of 25%. In test [19], this compound had an activity, percent of control of 23%.

For the compound `CC(C)C(=O)Nc1ccc([N+](=O)[O-])c(C(F)(F)F)c1`, the Potency entry in [2], in test [5], in [7], in [9], in [10] and in [11] was “inactive” each time. Moreover, the Potency result in [14] was “inactive”. For the same compound, the compound was classed as inactive in test [3], in [4] and in test [6]. The max response is -4.94% (inactive) and -9.28% (inactive) in [8]; -7.87% (inactive) and -5.86% (inactive) in test [12]; -5.73% (inactive) and -15.5% (inactive) in test [13].
